# Screens: PubChem, The Scripps Research Institute Molecular Screening Center
# Compounds with a hit are over-represented: about 4.1% of the library has one in this group of screens.
# ssDAF12 agonist – activates DAF-12 receptor from parasite S. stercoralis; HEK293 ssDAF-12/GRIP1 lit1-tk-luc reporter, luminescence; % of 3 µM dafachronic acid response; activation, % at 6.8 µM; hit rate 1% among 370,000;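 active = activation above the mean over all tested compounds plus 3 SD, cut at about 0.9% in these data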
# DAX1 inh-1 – inhibits human nuclear receptor DAX1. P51843. HEK293 Gal4-DAX1 luciferase reporter, luminescence. inhibition, % at 6.75 µM. hit rate 0.99% among 340,000;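 active = inhibition above the mean over all tested compounds plus 3 SD, cut at about 4.2% in these data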;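 note: inhibition shows as a rise in luminescence from relieved DAX1 repression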
# DAX1 inh-2 – DAX1 (NR0B1) inhibition, primary screen; HEK293T StAR-luciferase reporter, SF-1/DAX-1 repression relief; inhibition, % at 6.8 µM; hit rate 1.1% among 370,000; AID 652010;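 active = inhibition above the mean over all tested compounds plus 3 SD, cut at about 3.6% in these data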;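 note: higher inhibition means more luminescence from relief of DAX-1 repression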
# hcDAF12 agonist – activates DAF-12 receptor from parasite H. contortus; hit rate 1.4% among 370,000; activation, % at 6.8 µM; HEK293 hcDAF-12 lit1-tk-luc reporter, luminescence; 0% DMSO, 100% Δ7-dafachronic acid;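 active = activation above the mean of all tested compounds plus 3 SD, cut at about 5.5% in these data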
# hgDAF-12 ag – hgDAF-12 agonism, primary luciferase screen; hit rate 1.8% among 370,000; HEK293 GAL4-hgDAF12 UAS-luciferase reporter, agonist luminescence; normalized to butyrate control; activation, % at 6.8 µM;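 active = activation above a cutoff set at the mean of all screened compounds plus 3 SD, cut at about 10% in these data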
# LXR ag – counter-screen for hcDAF-12 agonists: agonists of human LXR-beta | shares compounds with hcDAF12 agonist | HEK293 Gal4-LXR tk-luc reporter, luminescence, 24 h; normalized: DMSO 0%, positive control 100% | activation, % at 6.8 µM | 3,400 tested, under 10 active | AID 743027;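 active = mean percent activation of the reporter above a cutoff set as the average over tested compounds plus their standard deviation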
# Target sequence (P55055 whole entry, looked up, the tested form may be a part): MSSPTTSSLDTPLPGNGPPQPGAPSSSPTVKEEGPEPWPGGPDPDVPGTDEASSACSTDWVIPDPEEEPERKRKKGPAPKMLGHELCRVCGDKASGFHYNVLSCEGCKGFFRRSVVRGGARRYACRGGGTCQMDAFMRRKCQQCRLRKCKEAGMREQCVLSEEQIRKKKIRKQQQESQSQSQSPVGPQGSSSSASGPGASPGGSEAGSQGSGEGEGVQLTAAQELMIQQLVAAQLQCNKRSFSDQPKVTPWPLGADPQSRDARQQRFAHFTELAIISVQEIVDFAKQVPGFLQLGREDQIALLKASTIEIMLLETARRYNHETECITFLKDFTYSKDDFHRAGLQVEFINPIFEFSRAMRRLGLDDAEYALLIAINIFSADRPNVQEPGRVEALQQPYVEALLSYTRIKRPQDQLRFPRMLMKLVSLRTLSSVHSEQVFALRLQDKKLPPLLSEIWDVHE
# hcDAF12 conf – confirmation of H. contortus DAF-12 agonists; shares compounds with hcDAF12 agonist; HEK293 hcDAF-12 lit1-tk-luc reporter, luminescence; % of Δ7-dafachronic acid response; activation, % at 6.8 µM; hit rate 61% among 3,400;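 active = mean activation across triplicate tests above the threshold derived from the earlier primary screen, cut at about 5.5% in these data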
# Hits are given with their value; 0 = inactive; - = no result shown.
SMILES,ssDAF12 agonist,DAX1 inh-1,DAX1 inh-2,hcDAF12 agonist,hgDAF-12 ag,LXR ag,hcDAF12 conf
O=C(O)c1cccc(N/N=C/c2cccc3ccccc23)c1,0,0,0,7.5,13.1,0,11.3
c1ccc2c(-c3nc4ncccc4o3)cccc2c1,0,0,0,8.3,0,0,5.6
O=[N+]([O-])c1ccccc1-c1ccc(C(=S)N2CCCCC2)o1,0,0,0,6.8,0,0,7.0
Cc1csc(NC(=O)c2ccc(OCC3CCCO3)cc2)n1 (stereo not given),0,0,4.3,6.7,12.8,0,0
CC(=O)Nc1ccc(NC(=O)c2ccccc2F)cc1,0,0,0,0,0,-,-
O=C(NCc1ccccc1Cl)c1ccc2ccccc2n1,1.1,0,0,7.7,11,0,9.1
CC(=O)Nc1cccc(NC(=S)Nc2cccc3ccccc23)c1,0.9,0,0,7.6,0,0,0
Cc1cc(S(=O)(=O)N2CCOCC2)ccc1OCC(=O)NCc1ccccn1,0,0,0,0,0,-,-
CC(C)c1ccc(Nc2nc(CC(=O)O)cs2)cc1,0,0,0,9.4,21.8,0,6.0
COc1ccccc1C(=O)NNC(=O)c1ccccc1Br,0,0,0,8.4,0,0,0
CC(C)C1C(=O)N(Cc2cn(CC3CCCCC3)nn2)CCS(=O)(=O)N1Cc1ccc(-c2cccc(CO)c2)cc1 (stereo not given),0,0,0,0,0,-,-
Nc1nc(SCC(=O)O)[nH]c(=O)c1NC(=O)c1ccco1,0,0,0,0,0,-,-
COc1cc(/C=N/Nc2ccc3ccccc3c2)ccc1OC(=O)c1ccco1,0,0,0,6.8,0,0,7.5
CCc1c(Cc2ccccc2)ncn1CCc1ccccc1OC,0,-,0,0,0,-,-
CC(=O)Nc1ccc(SC(C)C(=O)NC2CCCC2)cc1 (stereo not given),0,0,0,0,0,-,-
CN(c1ccccc1)S(=O)(=O)c1cccc(C(=O)NCc2ccccc2CN2CCCC2)c1,0,0,0,0,0,-,-
COc1ccc(-n2c(COc3ccc(Cl)cc3)nnc2SCC(=O)c2ccc(-c3ccccc3)cc2)cc1,0,-,0,0,0,-,-
Cc1[nH]c2ccc(C(=O)NCCN3CCCCCC3)cc2c1C,0,0,0,0,0,-,-
CN1CCC/C1=C/C=C1\SC(=S)NC1=O,0,0,0,7.0,0,0,0
CC(C)c1ccc2oc(-c3ccc(N)cc3)nc2c1,0,0,0,12,0,0,15
COc1cc(Cc2nc3ccc(S(=O)(=O)N4CCOCC4)cc3[nH]2)cc(OC)c1OC,0,0,0,8.0,0,0,0
COc1ccc([C@H]2C[C@@H](n3cc(C4CC4)nn3)[C@H](O)CN2CC2CCCCC2)cc1,0,0,0,0,0,-,-
C=CCNC(=O)c1nc2ccccc2s1,0,0,0,0,0,-,-
O=C(NNC(=S)Nc1ccccc1C(F)(F)F)C1CC1,0,-,0,0,0,-,-
Cc1ccccc1NC(=O)NC1(C(=O)N2CCC(C(N)=O)CC2)CCCCC1,0,0,0,0,0,-,-
SMILES,ssDAF12 agonist,DAX1 inh-1,DAX1 inh-2,hcDAF12 agonist,hgDAF-12 ag,LXR ag,hcDAF12 conf
COc1ccc(O)c(C(=O)c2cnn(-c3ccccn3)c2)c1,0,0,0,0,0,-,-
CCC(=O)N1CCc2cc(Br)c(S(=O)(=O)N3CCCC(C(=O)NC(C)(C)C)C3)cc21 (stereo not given),0,-,0,0,0,-,-
COc1ccc(C(=O)NC(C)Cc2c[nH]c3ccccc23)cc1 (stereo not given),0,0,0,0,0,-,-
COc1ccc(NC(=O)N(C)C[C@H]2Oc3c(NC(=O)c4nc5ccccc5s4)cccc3C(=O)N([C@@H](C)CO)C[C@H]2C)cc1,0,0,0,0,0,-,-
COc1ccccc1C(=O)N/N=C(\C)CC(=O)Nc1ccc(Cl)cn1,0,0,0,6.6,0,0,0
O=C(/C=C/Nc1ccc(F)cc1)c1ccco1,0,0,0,0,0,-,-
Cc1noc(C(=O)Nc2ccc3c(c2)OCO3)c1Cl,0,0,0,6.7,0,0,0
O=C(CNc1cccc2ccccc12)c1ccc([N+](=O)[O-])cc1,0,0,0,6.8,0,0,0
Cc1ccc(Nc2nc(CSc3nnc(-c4ccccc4C)n3C)cs2)cc1,0,0,0,6.8,0,0,0
CCCSc1nnc(-c2ccccc2N)c(=O)[nH]1,0,0,0,7.1,0,0,7.2
O=C1C2CCCCC2C(=O)N1c1ccc(NC2CCCCC2)c([N+](=O)[O-])c1 (stereo not given),0,0,0,0,0,-,-
C/C(=N\Nc1nc2ccccc2[nH]1)c1cc2ccccc2o1,0,0,0,7.4,0,0,8.7
Cc1cccc(OCCn2c(=O)sc3ccccc32)c1,0,0,0,0,0,-,-
COc1ccc(/C=C2\C(=O)NC(=S)N2C(=O)c2ccc(C)cc2)cc1,0,0,0,7.4,0,0,0
CC(C)c1cc(Cn2c3ccccc3c(=O)n2C(C)Cn2cc(CCCC#N)nn2)on1 (stereo not given),0,-,0,0,0,-,-
Cc1ccc(C(=O)Nc2ccn(Cc3ccc(F)cc3)n2)o1,0,0,0,6.9,0,0,0
CCN(CC)CCCNC(=O)c1cc2c(-c3ccc(Cl)cc3)nn(C)c2s1,0,5.5,0,6.6,0,0,6.7
Cc1cccc(C2=NN(c3ccc(Br)cc3)[C@@H](C(=O)N3CCOC3=O)[C@@H]2c2ccccc2)c1,-,0,-,-,-,-,-
Cc1ccccc1-c1nnc(SCc2ccccc2)o1,0,0,0,0,0,-,-
Nc1ccccc1SSc1ccccc1N,0,0,0,11,0,0,0
COC(=O)c1cn[nH]c1NC(=S)Nc1ccc(Cl)c(Cl)c1,0,0,0,0,0,-,-
COc1cccc(C(=O)/C=C/Nc2ccc(S(=O)(=O)Nc3onc(C)c3C)cc2)c1,0,0,0,13,0,0,0
O=C(Nc1ccc(N2CCCCC2)cc1)c1ccc([N+](=O)[O-])o1,0,0,0,7.2,0,0,0
COc1ccccc1-c1nnc(SCC(=O)N2CCCC2)o1,1.4,0,0,6.7,0,0,9.1
CNS(=O)(=O)c1cn(CC(=O)NCc2ccc(OC)cc2)cc1S(=O)(=O)NC,0,0,0,0,0,-,-
Cc1ccc(CNc2nc3ccccc3s2)s1,1.0,0,4.0,10,0,0,12
Nc1nc(Nc2ccc(Cl)cc2)nc(NCCO)c1[N+](=O)[O-],0,-,0,0,0,-,-
CC(=O)c1cnc2cc(-c3ccccc3)nn2c1C,0,0,0,0,0,-,-
